Source: PubChem
Most compounds without a hit are left out; they make up all but 4.1% or so of the library.
DAX1 inh-1: inhibitors of human orphan nuclear receptor DAX1 (NR0B1); P51843; actives 0.99% (n = 340,000); HEK293 Gal4-DAX1 luciferase reporter, luminescence; inhibition, % at 6.75 µM; AID 504766;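 active = inhibition above the mean over all tested compounds plus 3 SD, cut at about 4.2% in these data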;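 also: 0% = DAX1-transfected cells with DMSO and 100% = empty-vector control cells with DMSO; inhibition shows as a rise in luminescence from relieved DAX1 repression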
Target sequence (P51843 207-470 limits assumed): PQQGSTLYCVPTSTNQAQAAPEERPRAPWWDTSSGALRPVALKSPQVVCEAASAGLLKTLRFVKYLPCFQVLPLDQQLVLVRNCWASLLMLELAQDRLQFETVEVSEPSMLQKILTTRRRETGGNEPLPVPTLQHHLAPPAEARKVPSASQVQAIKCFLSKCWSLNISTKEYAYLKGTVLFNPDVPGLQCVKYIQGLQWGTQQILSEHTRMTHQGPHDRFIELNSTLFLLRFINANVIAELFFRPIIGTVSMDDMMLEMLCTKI
hcDAF12 agonist: activates DAF-12 receptor from parasite H. contortus. HEK293 hcDAF-12 lit1-tk-luc reporter, luminescence; 0% DMSO, 100% Δ7-dafachronic acid. activation, % at 6.8 µM. actives 1.4% (n = 370,000). AID 652067;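 active = activation above the mean of all tested compounds plus 3 SD, cut at about 5.5% in these data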;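 also: 100% = response to 3 µM Δ7-dafachronic acid high control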
DAX1 inh-2: blocks DAX1 repression of SF-1 activated StAR promoter; AID 652010; inhibition, % at 6.8 µM; HEK293T StAR-luciferase reporter, SF-1/DAX-1 repression relief; actives 1.1% (n = 370,000);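 active = inhibition above the mean over all tested compounds plus 3 SD, cut at about 3.6% in these data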;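 also: 0% = DAX-1 cells with DMSO and 100% = cells lacking DAX-1 with DMSO; higher inhibition means more luminescence from relief of DAX-1 repression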
ssDAF12 agonist: activators of S. stercoralis DAF-12 nuclear receptor; activation, % at 6.8 µM; actives 1% (n = 370,000); AID 652126; HEK293 ssDAF-12/GRIP1 lit1-tk-luc reporter, luminescence; % of 3 µM dafachronic acid response;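 active = activation above the mean over all tested compounds plus 3 SD, cut at about 0.9% in these data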;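 also: 0% = DMSO-only wells and 100% = 3 µM delta7-dafachronic acid wells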
hgDAF12 agonist: activates the H. glycines DAF-12 receptor ligand-binding domain | activation, % at 6.8 µM | AID 687014 | HEK293 GAL4-hgDAF12 UAS-luciferase reporter, agonist luminescence; normalized to butyrate control | actives 1.8% (n = 370,000);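 active = activation above a cutoff set at the mean of all screened compounds plus 3 SD, cut at about 10% in these data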;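 also: 0% = DMSO wells and 100% = sodium butyrate wells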
* = called active by the depositor; . = no result shown.

SMILES	DAX1 inh-1	hcDAF12 agonist	DAX1 inh-2	ssDAF12 agonist	hgDAF12 agonist
CNc1nc(C23CC4CC(CC(C4)C2)C3)cs1	-2	-1	-1	-2	-3
COc1ccc2nc(NC(=O)CSc3nc4ccccc4o3)sc2c1	4.7*	-1	-1	-2	-1
C=CCNC(=O)COc1ccccc1C#N	0	1	1	-2	6
COc1ccccc1NC(=O)NCC1CC1(Cl)Cl (stereo not drawn)	-1	0	0	-1	3
O=C(O)c1cccnc1SCc1ccccc1	0	.	.	.	.
CC(=O)N1CCc2cc(NC(=O)c3ccc(C)cc3)ccc21	-1	2	2	-1	11*
C=CC(C)N1C(=O)S/C(=C\c2ccc(N3CCOCC3)cc2C)C1=O (stereo not drawn)	2	1	1	-1	7
COc1ccc(C(CNC(=O)c2cccc(Br)c2)N2CCCC2)cc1 (stereo not drawn)	0	0	1	-1	2
Oc1ccc2ccccc2c1C=Nc1ccc(Cl)cn1	0	2	-1	1.3*	1
CCc1ccc(C(=O)NNC(=O)CC2OC(=O)c3ccccc32)cc1 (stereo not drawn)	0	5	2	1.0*	6
CC1(c2ccc3ccccc3c2)CCC(=O)O1 (stereo not drawn)	1	-1	-2	0	-1
CCCSc1nnc2nc(C)cc(C)n12	4.7*	-3	1	-1	1
NC(=O)c1nc(C(=O)N2CCCCC2)c2ccccc2n1	0	-1	1	-1	0
NNc1nc(-c2ccccc2Cl)nc2ccccc12	1	1	0	-1	-1
O=C1C2CSCN2C(=O)CN1CCCN1CCN(C(c2ccccc2)c2ccccc2)CC1 (stereo not drawn)	0	0	0	1.2*	-1
O=C(O)c1c(Cl)cccc1Nc1ccccc1	.	0	-1	0	2
O=C(O)/C=C/C(=O)NNC(=O)c1ccc(Cl)cc1Cl	-1	3	0	-1	0
N#Cc1nc(Cc2ccccc2)oc1N1CCCC1	6.2*	-1	0	-1	2
O=C(c1ccc(Sc2ccccc2)c([N+](=O)[O-])c1)N1CCOCC1	-1	0	-1	-1	-4
O=C(O)c1ccc(NC2=C(Cl)C(=O)c3ccccc3C2=O)cc1	3	6.7*	0	0.9*	2
O=C1C2CC=C(Cl)CC2C(=O)N1CCc1c[nH]c2ccccc12 (stereo not drawn)	2	4	1	1.2*	3
CCCCCCNc1nc(Cl)nc(NC(C)(C)CO)n1	5.3*	-1	0	-1	0
CCOc1cc(/C=N/Nc2nc(Nc3ccccc3)nc(N3CCCCC3)n2)ccc1OCC(=O)O	0	-1	0	-1	-1
O=C(OCc1cccc(F)c1)c1ccc2c(=O)n3c(nc2c1)CCC3	4.5*	-2	0	-1	2
Cc1ccc2cn[nH]c2c1[N+](=O)[O-]	4.9*	5.6*	0	0	1
SMILES	DAX1 inh-1	hcDAF12 agonist	DAX1 inh-2	ssDAF12 agonist	hgDAF12 agonist
C/C(=N\NC(=O)c1cccc(O)c1)c1cccc(NC(=O)c2ccc(F)cc2)c1	2	0	4.3*	1	6
CCCCCNC(=O)C(=O)C1C(=O)Nc2ccccc21 (stereo not drawn)	3	4	0	1	0
Clc1ccc2nc(CSc3nc4ccccc4o3)cn2c1	1	6	3	0	8
Cc1cc(C)n2c(SCC#N)nnc2n1	4.6*	-1	-1	-1	-3
Cc1ccsc1/C=N/NC(=O)c1c[nH]c2ccccc12	0	2	0	1	11*
COc1cc(S(=O)(=O)n2cnc(C)c2)ccc1Cl	0	0	1	1	-1
COCCN(C(=O)c1ccc(C)o1)c1c(N)n(CC(C)C)c(=O)[nH]c1=O	2	-1	2	-1	3
CC(=O)C(Sc1nn(C)c(=S)s1)C(=O)Nc1ccccc1 (stereo not drawn)	1	2	2	1.0*	6
C=CCN1C(=O)[C@@H](CC(=O)NCCCC)[C@]2(C(=O)OC)CCCCC=C12	.	-2	0	-1	1
